In ChEMBL document CHEMBL4513216, “Probing the Open Global Health Chemical Diversity Library for Multistage-Active Starting Points for Next-Generation Antimalarials” (ACS Infect Dis, 2020) one finds INHIBITION data, which are given here for 55 compounds.

Out of some 69,000 compounds screened, about 8,600 (12%) showed an effect of 50% or more. Shown is part of a subset that was picked to be rich in strong results.

The test system of this experiment is Plasmodium berghei. Put plainly: Screen against P. berghei liver stage (PbLuc), transformed with Luciferase, at 10uM. The format is functional, HepG2. The conditions noted are these: tested at 10 uM.
With `O=C(CCc1ccc(-c2ccccc2)[nH]1)N1CCCC(n2ccnc2)C1` (stereo not given), the INHIBITION came out at 3.5625%.

Consider `Cc1ccc(CNC(=O)NCc2cccnc2N(C)C)s1`, for which the INHIBITION amounted to 15.5%.

`Cc1cc(C2CCCCN2C(=O)c2ccsc2)nc2nccn12` (stereo not given): the INHIBITION came out at 71.3%.

`CCC1=N[C@@]2(CC[C@@H]3CN(C(=O)NCc4cccc(F)c4)C[C@@H]32)C(=O)N1`: the INHIBITION is 39.2%.

As to `CCc1nc2n(n1)CC(NCc1nc(Cc3ccccc3)no1)CC2` (stereo not given), the INHIBITION came to 19.6%.

Consider `O=C(C1CC1)N1CCC2(CC1)CNc1ccc(F)cc12`, for which the INHIBITION is 8.85%.

`O=C(c1cccnc1)N1CC[C@H](OCC2CC2)[C@@H]1Cc1cccnc1`: the INHIBITION is recorded as 34.8%.

For `COCCO[C@H]1CCN(C(=O)c2ccsc2)[C@H]1Cc1cnn(C)c1`, the INHIBITION is -17.9%.

For the compound `CCN1CCN(CCNc2nc3ccc(C)cc3c(=O)n2C)CC1`, the INHIBITION is 71.7%.

On to `COCCC(=O)N1CCC2(CC1)CC(c1ccccc1)CN(C1CC1)C2` (stereo not given), for which the INHIBITION amounted to 14%.

With `CC(C)C(=O)N1CCC12CCCN(C(=O)c1ccccc1)C2` (stereo not given), the INHIBITION amounted to 36.2%.

As for `c1cc(CN2CCCCC2)cc(NCc2cc[nH]n2)c1`, the INHIBITION turned out to be 2.22%.

Consider `CCOCC1CCN(C(=O)c2sc(C)cc2OC(F)F)CC1`, for which the INHIBITION amounted to 0.325%.

On to `CC(C)(C)c1ncc(CNCC2CCCn3ccnc32)s1` (stereo not given), for which the INHIBITION amounted to -7.66%.

With `Cc1cnn(CC(C)NCc2cccnc2)c1` (stereo not given), the INHIBITION is -3%.

For `CCOCC(O)CN1CCN(C(=O)c2cc(F)cc(F)c2)CC1` (stereo not given), the INHIBITION is listed as 3.73%.

Turning to `Clc1cccc(N[C@H]2CCCN[C@H]2Cc2ccccc2)c1`, the INHIBITION was 91.6%.

As for `CC(C)C1CC(=O)Nc2c1cnn2Cc1ccco1` (stereo not given), the INHIBITION is on record as 7.85%.

For `O=C(Nc1ccc2c(c1)OCO2)Nc1cnn(C2CCOCC2)c1`, the INHIBITION was found to be 36.5%.

Turning to `Cc1cc(CN2C[C@@H]3COC[C@]3(CNC(=O)N3CCCC3)C2)no1`, the INHIBITION is given as 70.7%.

Regarding `CN1CCCCC1c1ncc2c(n1)CCN(Cc1ccc(F)cc1)C2` (stereo not given), the INHIBITION was 24.4%.

Regarding `CO[C@@H]1CCN(C2CCOCC2)C[C@@H]1Cc1ccccc1`, the INHIBITION turned out to be -84.9%.

`COc1ncc(CN2CC[C@@](C)(O)[C@H](Oc3cccc(F)c3)C2)cn1`: the INHIBITION came to 37.9%.

With `Cc1nc(C2CCN(C(=O)c3cc(C4CC4)[nH]n3)CC2)no1`, the INHIBITION is 11.9%.

With `COc1ccccc1OCCC(=O)N1CCCC1Cn1cccn1` (stereo not given), the INHIBITION came out at 33.3%.

For the compound `CC(C)N1C(=O)CN(CCCO)CC1(C)C`, the INHIBITION was -23%.

`Cc1cnn(Cc2cccc(OCC(N)=O)c2)c1`: the INHIBITION came out at 40.7%.

On to `c1ccc2oc(N3CCCC3Cn3cncn3)nc2c1` (stereo not given), for which the INHIBITION amounted to -41.1%.

Consider `O=C(NCCNc1ncccn1)N1CCN(Cc2cccnc2)CC1`, for which the INHIBITION is given as 57.8%.

`Cc1cc(S(C)(=O)=O)c(C)c(S(=O)(=O)N2CCCCCC2)c1`: the INHIBITION is reported as 36.4%.

Turning to `CC(NCCN1CCC(N(C)C)CC1)c1ccc(Cl)s1` (stereo not given), the INHIBITION was determined as 27.7%.

`Fc1ccc(CN2CCC3(CC2)CCN(Cc2nccs2)CC3)cc1`: the INHIBITION worked out at 42.6%.

Take `COCC1CN(Cc2cnn(C)c2)Cc2nn(C)cc21` (stereo not given): the INHIBITION is on record as 25.2%.

Turning to `CC(C)(C)CN(CCC#N)Cn1cc(Cl)cn1`, the INHIBITION is recorded as 40.7%.

Consider `Cc1ccc(CN2CCCC3(CCCC(=O)N3)C2)s1` (stereo not given), for which the INHIBITION turned out to be 21.1%.

In the case of `COc1c(CNCCC(=O)NC2CCCCC2)c(C(C)C)nn1C`, the INHIBITION came to -7.81%.

For `CC(C)C(=O)N1CC2(CCN(CC(C)(C)C)CC2)C1`, the INHIBITION was 1.34%.

Turning to `COc1cccc(CCC(=O)N2CCN(Cc3noc(C)n3)CC2)c1`, the INHIBITION was -30.7%.

For the compound `O=C(NC[C@H]1OC[C@@H](NC2CCC(F)(F)CC2)[C@@H]1O)c1ccccc1`, the INHIBITION came out at 59.3%.

As to `CC(=O)Nc1cccc(CN2CCCC2C(=O)Nc2nccs2)c1` (stereo not given), the INHIBITION is given as 34.6%.

Regarding `COc1cccc(CN2CC[C@H](c3nnc(-c4ccco4)o3)C2)c1`, the INHIBITION is -26.1%.

`Cn1nc(C2CN(C(=O)c3cccnc3)C2)c2nccnc21`: the INHIBITION is recorded as 32.8%.

For `COc1ccc(CNC(C)c2ccccc2Cl)c(OC)c1OC` (stereo not given), the INHIBITION was 48.3%.

Turning to `CN(CCC#N)C(=O)CN1CCCC1c1ccsc1` (stereo not given), the INHIBITION is reported as 10.5%.

On to `COCCN1CCN(Cc2c(C)noc2C)Cc2ccc(C)nc21`, for which the INHIBITION is given as 33%.

For the compound `CN1CCCC(Cc2cncc(C(=O)NC3CC3)c2)C1` (stereo not given), the INHIBITION is listed as 8.72%.

As to `CC(c1nc(C2CC2)no1)N1CCN(Cc2ccc(C#N)cc2)CC1` (stereo not given), the INHIBITION is listed as 57%.

With `CC(C)NCc1cc2n(n1)CCN(C1CCCCC1)C2`, the INHIBITION is recorded as 14.9%.

As to `CN(C)CC(=O)N1CCC2(CC1)CN(c1ncccn1)CCO2`, the INHIBITION stood at 83.5%.

For the compound `CNc1cc2c(nn1)CCN(C(=O)c1cc(C)n(C3CC3)c1C)C2`, the INHIBITION was found to be 79.1%.

On to `Cc1cccc(CN2C[C@@H]3CN(C(=O)c4cnccn4)C[C@@H]3C2=O)n1`, for which the INHIBITION is on record as 43.2%.

Regarding `Cn1cccc1C(=O)NCc1cn2c(n1)CN(Cc1ccccn1)CC2`, the INHIBITION is -37.6%.

As to `Cn1ncc(N2CCC(CNC3CC(c4ccccc4)C3)CC2)cc1=O` (stereo not given), the INHIBITION amounted to 63.7%.

For `O=c1[nH]c(-c2ccccn2)nc2c1CCN(S(=O)(=O)N1CCCC1)C2`, the INHIBITION worked out at 7.92%.

As for `CNC(=O)C1CC2(CCN(C(=O)c3csnn3)CC2)c2ccccc21` (stereo not given), the INHIBITION turned out to be 51.3%.
